Records with an inconclusive call do not appear. Active and inactive are the calls of the source. Unless noted, the call rests on the fitted dose curve; in most records, active means well fitted curve in the direction sought with a large enough effect; inconclusive means small, poorly fitted or top-dose-only effect, or another doubt; inactive means no such curve, though single readings can be large; an effect the other way counts as inactive or inconclusive.
What was measured:
[1] = qHTS of Nrf2 Activators: LOPAC Validation (AID 624149); further: 0% is about no effect
Summary of the method: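 Luminescence read-out of ARE-luciferase activation: AREc32_Fluc cells treated with compounds for 24 hr at 37 deg C, then lysed with Steady-Glo for 30 min at room temperature before reading.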

[2] = HTS Assay for Allosteric Antagonists of the Human D2 Dopamine Receptor: Hit Validation in HTRF (AID 624455);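 further: stable D1 dopamine receptor cell line scored for blocking the D1 response; on the % scale 0 is the no-effect control and ±100 the full control effect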
Summary of the method: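 First, antagonism was screened by calcium flux in a force-coupled, inducible Hek293 Trex D2 line challenged with EC80 dopamine. Hits then went into an HTRF assay in cells stably expressing D1, testing inhibition of the D1 response.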

[3] = qHTS for compounds that reverse cellular toxicity of Amyloid beta (A-beta) peptide in yeast: LOPAC Validation Assay (AID 720559);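 further: plate controls were DMSO for no effect and equimolar ferric chloride plus clioquinol rescue for full effect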
Summary of the method: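 Here, A-beta-toxic yeast grow with test compounds at 30 C for 48 hr before optical density at 600 nm is recorded; data are normalized against DMSO and the FeCl3-clioquinol control.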

[4] = qHTS for Activators of Parkin Expression: LOPAC Validation Assay (FLuc Reporter) (AID 720573;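 further: 0% = DMSO and 100% = positive control compounds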)
Summary of the method: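 Readout is FLuc luminescence from neuronal reporter cells (Parkin promoter, FLuc plus NLuc) after 24 h compound exposure in dose response. Values normalized to neutral DMSO and positive-control compounds.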

[5] = molecular target: T1, Hexokinase-4 (Homo sapiens) + Glucokinase regulatory protein (Homo sapiens) (UniProt P35557+Q14397); assay: qHTS assay for inhibitors of recombinant human GCK-GKRP interaction: Diaphorase-coupled assay (AID 743205)
T1 sequence (P35557 whole entry, looked up): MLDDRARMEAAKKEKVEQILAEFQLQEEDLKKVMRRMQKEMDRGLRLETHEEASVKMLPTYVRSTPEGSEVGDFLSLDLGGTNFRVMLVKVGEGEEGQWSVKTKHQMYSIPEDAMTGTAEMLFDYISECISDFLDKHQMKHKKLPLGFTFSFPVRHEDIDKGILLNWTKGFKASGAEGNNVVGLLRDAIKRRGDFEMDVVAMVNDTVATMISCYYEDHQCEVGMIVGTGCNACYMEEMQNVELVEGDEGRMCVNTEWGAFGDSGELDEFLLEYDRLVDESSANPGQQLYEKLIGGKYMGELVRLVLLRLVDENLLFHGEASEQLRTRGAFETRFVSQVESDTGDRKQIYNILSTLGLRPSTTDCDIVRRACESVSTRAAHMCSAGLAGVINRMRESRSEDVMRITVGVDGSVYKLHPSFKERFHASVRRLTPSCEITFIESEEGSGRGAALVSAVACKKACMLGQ
T1 sequence (Q14397 whole entry, looked up): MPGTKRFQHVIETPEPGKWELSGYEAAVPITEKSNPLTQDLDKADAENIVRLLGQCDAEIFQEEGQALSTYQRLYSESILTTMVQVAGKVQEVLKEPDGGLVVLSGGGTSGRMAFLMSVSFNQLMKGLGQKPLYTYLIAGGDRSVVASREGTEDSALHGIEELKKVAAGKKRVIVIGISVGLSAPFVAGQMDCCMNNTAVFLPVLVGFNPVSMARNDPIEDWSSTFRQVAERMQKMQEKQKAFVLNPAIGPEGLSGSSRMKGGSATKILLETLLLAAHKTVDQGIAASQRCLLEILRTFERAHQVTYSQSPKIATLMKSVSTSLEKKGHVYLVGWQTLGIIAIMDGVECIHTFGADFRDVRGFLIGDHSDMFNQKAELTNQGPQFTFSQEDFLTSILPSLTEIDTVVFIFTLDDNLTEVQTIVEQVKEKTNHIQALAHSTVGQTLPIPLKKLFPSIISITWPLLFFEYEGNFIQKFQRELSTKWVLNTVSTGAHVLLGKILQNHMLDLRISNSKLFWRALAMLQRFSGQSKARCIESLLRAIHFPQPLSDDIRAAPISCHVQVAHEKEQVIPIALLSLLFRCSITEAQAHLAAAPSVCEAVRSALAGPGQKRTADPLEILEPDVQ
Summary of the method: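 Signal derives from resorufin generated by diaphorase, linked to GCK turnover of glucose (5 mM) and ATP (0.4 mM). Enzyme complex was added after a 20-minute compound preincubation and monitored for 30 minutes.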

[6] = molecular target: T1, Hexokinase-4 (Homo sapiens) + Glucokinase regulatory protein (Homo sapiens); assay: qHTS assay for inhibitors of recombinant human GCK-GKRP interaction: ADP-Glo assay (AID 743206);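 further: plate controls were DMSO plus enzyme for no effect and no enzyme for full effect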
Summary of the method: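 GST-GCK and FLAG-GKRP (15 nM each in the dispensed mix, with 2 uM S6P) react with 0.4 mM ATP and 5 mM glucose (final) in Hepes pH 7.6 for 60 min at room temperature. ADP is measured by ADP-Glo luminescence.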

[7] = molecular target: T1, Hexokinase-4 (Homo sapiens) + Glucokinase regulatory protein (Homo sapiens); assay: qHTS assay for inhibitors of recombinant human GCK-GKRP interaction: HTRF assay (AID 743207);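 further: 0% = DMSO with GCK present and -100% = DMSO wells lacking GCK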
Summary of the method: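 Titration screening format: recombinant GST-GCK and FLAG-GKRP at 5 nM, S6P at 2 uM, labelled anti-tag antibodies, 60 min at RT, dual-wavelength HTRF readout.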

[8] = Natriuretic polypeptide receptor (hNpr1) antagonism - Pilot counterscreen GloSensor control cell line (AID 1347045; calls by dose curve; further: potency means the concentration at half of the fitted maximal effect)
Summary of the method: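 Luminescence was read before and 20 min after adding 50 uM SNP, which stimulates soluble guanylyl cyclase. The HEK293 cells expressing the GloSensor cGMP sensor had been preloaded with 2% reagent for 2 h and treated with compound.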

[9] = molecular target: Atrial natriuretic peptide receptor 1 (Homo sapiens) (UniProt P16066); assay: Natriuretic polypeptide receptor (hNpr1) antagonism - Pilot screen (AID 1347049; calls by dose curve;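 further: agonist-evoked cGMP luminescence read 20 min after hNppA addition; potency means the concentration at half of the fitted maximal effect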)
Atrial natriuretic peptide receptor 1 (Homo sapiens), sequence (P16066 whole entry, looked up): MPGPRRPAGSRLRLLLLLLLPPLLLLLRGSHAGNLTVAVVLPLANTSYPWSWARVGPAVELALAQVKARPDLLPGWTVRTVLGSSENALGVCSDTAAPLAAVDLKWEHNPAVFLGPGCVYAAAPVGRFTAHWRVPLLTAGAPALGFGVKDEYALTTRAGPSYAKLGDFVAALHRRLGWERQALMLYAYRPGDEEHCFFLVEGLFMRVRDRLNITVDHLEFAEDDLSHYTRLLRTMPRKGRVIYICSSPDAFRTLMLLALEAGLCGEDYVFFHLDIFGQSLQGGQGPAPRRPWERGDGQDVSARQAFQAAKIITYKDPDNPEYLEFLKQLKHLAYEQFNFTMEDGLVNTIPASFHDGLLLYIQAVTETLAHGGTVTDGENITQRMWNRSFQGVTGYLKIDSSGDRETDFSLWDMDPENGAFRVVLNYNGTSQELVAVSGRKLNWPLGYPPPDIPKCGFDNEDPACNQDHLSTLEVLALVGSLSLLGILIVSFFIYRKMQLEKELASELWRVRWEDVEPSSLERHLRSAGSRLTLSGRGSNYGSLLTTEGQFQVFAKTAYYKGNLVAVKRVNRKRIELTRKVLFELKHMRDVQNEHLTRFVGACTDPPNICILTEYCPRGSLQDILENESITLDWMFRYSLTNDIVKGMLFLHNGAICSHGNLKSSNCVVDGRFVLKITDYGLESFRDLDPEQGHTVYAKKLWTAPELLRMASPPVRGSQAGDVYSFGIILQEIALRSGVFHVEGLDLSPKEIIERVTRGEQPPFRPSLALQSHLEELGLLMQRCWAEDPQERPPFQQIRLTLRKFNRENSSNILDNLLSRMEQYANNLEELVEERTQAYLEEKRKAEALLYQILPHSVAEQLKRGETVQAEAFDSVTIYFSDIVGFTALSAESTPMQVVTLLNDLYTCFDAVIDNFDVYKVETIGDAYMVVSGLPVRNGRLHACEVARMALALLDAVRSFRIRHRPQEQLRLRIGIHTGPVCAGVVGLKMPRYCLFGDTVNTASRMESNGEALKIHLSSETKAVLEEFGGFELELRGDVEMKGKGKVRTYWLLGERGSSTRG
Summary of the method: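 Readout is cGMP-driven firefly luciferase luminescence in HEK293 cells carrying hNpr1 and a PDE5-domain GloSensor, read before and 20 min after 0.1 nM hNppA stimulation. Cells had 2% substrate reagent for 2 h and test compound for 30 min.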

[10] = molecular target: Atrial natriuretic peptide receptor 2 (Homo sapiens) (UniProt P20594); assay: Natriuretic polypeptide receptor (hNpr2) antagonism - Pilot subtype selectivity assay (AID 1347050; calls by dose curve; further: potency means the concentration at half of the fitted maximal effect)
Summary of the method: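 Pilot selectivity screen against hNpr2: HEK293 cGMP-sensor cells are treated with LOPAC1280 compounds, then with hNppC peptide at 1 nM final. The cGMP-driven luminescence change over 20 min at room temperature is the read-out.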

[11] = molecular target: T2, Tyrosine-protein phosphatase non-receptor type substrate 1 (Homo sapiens) + Leukocyte surface antigen CD47 (Homo sapiens) (UniProt P78324+Q08722); assay: CD47-SIRPalpha protein protein interaction - LANCE assay qHTS validation (AID 1347057; active means well fitted curve in the direction sought with a large enough effect in the signal ratio, with a control signal flat, not every such curve was filed as active; the % refers to the signal ratio; further: series mostly up to about 38 µM; 0% is about no effect)
T2 sequence (P78324 whole entry, looked up): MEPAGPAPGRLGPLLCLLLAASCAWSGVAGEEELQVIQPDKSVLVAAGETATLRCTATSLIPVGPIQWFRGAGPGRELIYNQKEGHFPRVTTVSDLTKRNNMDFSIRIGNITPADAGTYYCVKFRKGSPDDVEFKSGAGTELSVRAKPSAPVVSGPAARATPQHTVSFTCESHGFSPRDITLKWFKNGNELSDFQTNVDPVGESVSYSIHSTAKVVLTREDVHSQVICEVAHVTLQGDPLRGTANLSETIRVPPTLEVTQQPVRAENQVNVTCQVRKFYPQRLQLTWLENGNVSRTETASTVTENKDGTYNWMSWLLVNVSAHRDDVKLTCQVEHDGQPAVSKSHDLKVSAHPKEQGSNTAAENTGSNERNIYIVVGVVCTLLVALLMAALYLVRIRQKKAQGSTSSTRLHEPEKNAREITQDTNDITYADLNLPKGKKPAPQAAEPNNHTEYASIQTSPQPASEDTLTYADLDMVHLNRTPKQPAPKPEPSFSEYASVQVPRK
T2 sequence (Q08722 whole entry, looked up): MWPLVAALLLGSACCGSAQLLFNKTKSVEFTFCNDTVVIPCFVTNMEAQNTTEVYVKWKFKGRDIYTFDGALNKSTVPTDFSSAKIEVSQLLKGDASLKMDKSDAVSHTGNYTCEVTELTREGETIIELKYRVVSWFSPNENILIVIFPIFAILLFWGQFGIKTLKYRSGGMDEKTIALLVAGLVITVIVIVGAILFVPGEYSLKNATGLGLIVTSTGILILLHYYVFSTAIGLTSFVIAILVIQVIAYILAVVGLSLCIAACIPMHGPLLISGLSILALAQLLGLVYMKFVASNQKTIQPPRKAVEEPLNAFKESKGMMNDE
Summary of the method: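 First, His-tagged CD47 and Eu-labelled anti-His antibody met the compound for 30 min; next, site-specifically biotinylated SIRPalpha was added for 30 min; finally streptavidin-APC was added before reading the TR-FRET ratio.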

[12] = molecular target: T2, Tyrosine-protein phosphatase non-receptor type substrate 1 (Homo sapiens) + Leukocyte surface antigen CD47 (Homo sapiens); assay: CD47-SIRPalpha protein protein interaction - HTRF assay qHTS validation (AID 1347058; active means well fitted curve in the direction sought with a large enough effect in the signal ratio, not every such curve was filed as active; the % refers to the signal ratio;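 further: recombinant soluble extracellular CD47 with His tag and biotinylated SIRPalpha domains; series mostly up to about 38 µM; 0% is about no effect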)
Summary of the method: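 TR-FRET read (Ch1/Ch2 ratio) of soluble extracellular CD47 and Avi-biotinylated SIRPalpha domains in PBS pH 7.4 with 0.05% IGEPAL; 7-point compound titration. Sequential 30 min room-temperature steps; non-biotinylated SIRPalpha as control inhibitor.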

[13] = molecular target: T2, Tyrosine-protein phosphatase non-receptor type substrate 1 (Homo sapiens) + Leukocyte surface antigen CD47 (Homo sapiens); assay: CD47-SIRPalpha protein protein interaction - Alpha assay qHTS validation (AID 1347059);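 further: bead proximity luminescence from CD47 binding SIRPalpha after compound preincubation with SIRPalpha; potency means the concentration at half of the fitted maximal effect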
Summary of the method: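 Binding is measured by AlphaScreen proximity: Ni-NTA acceptor beads capture His-CD47, streptavidin donor beads capture biotin-SIRPalpha. Each of three additions (SIRPalpha with compound, CD47, beads) incubates 30 min at room temperature protected from light.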

[14] = molecular target: Parathyroid hormone/parathyroid hormone-related peptide receptor (Homo sapiens) (UniProt Q03431); assay: qHTS for PTHR1 Agonists: Optimization Screen against the NCGC LOPAC library (AID 1347079);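 further: GloSensor cAMP luminescence in HEK-293 GP2 cells expressing human PTHR1 with IBMX; 0% is about no effect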
Parathyroid hormone/parathyroid hormone-related peptide receptor (Homo sapiens), sequence (Q03431 whole entry, looked up): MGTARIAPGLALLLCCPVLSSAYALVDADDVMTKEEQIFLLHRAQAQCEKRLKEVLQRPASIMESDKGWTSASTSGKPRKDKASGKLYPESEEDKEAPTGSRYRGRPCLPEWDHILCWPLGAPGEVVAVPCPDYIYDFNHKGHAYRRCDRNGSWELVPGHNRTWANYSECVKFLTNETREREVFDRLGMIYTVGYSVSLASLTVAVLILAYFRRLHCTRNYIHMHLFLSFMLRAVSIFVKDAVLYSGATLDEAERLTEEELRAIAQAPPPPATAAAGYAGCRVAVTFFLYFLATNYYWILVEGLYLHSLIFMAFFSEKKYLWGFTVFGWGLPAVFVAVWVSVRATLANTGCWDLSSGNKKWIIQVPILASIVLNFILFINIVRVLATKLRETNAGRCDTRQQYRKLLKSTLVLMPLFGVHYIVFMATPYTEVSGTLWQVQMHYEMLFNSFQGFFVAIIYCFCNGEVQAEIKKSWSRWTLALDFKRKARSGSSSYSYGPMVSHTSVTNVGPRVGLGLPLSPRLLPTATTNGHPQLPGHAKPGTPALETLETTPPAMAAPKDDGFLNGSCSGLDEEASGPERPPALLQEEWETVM
Summary of the method: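 Agonist readout: GloSensor cAMP luminescence, read after 15 min at room temperature. HEK-293-derived GP2 line carries PTHR1; compounds tested as a titration for 1 hr at 37C in presence of IBMX. M-PTH (1-15) served as control.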

[15] = molecular target: Lysine-specific demethylase 5B (Homo sapiens) (UniProt Q9UGL1); assay: Optimization screen for KDM5B Histone Demethylases FDH coupled qHTS against the LOPAC library (AID 1347166); further: 0% is about no effect
Summary of the method: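 KDM5BDeltaAP (200nM final) preincubated 10 min with compound, then 12.5uM H3K4Me3, 25uM a-ketoglutarate, ascorbate, Fe(II), NAD+ and FDH added; 50mM HEPES pH 7.5, 0.01% Tween-20. NADH fluorescence (340/450 nm) change over 30 min, room temperature.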

[16] = qHTS for inhibitors of adenylyl cyclases using a fission yeast platform: a pilot screen against the NCATS LOPAC library (AID 1347410);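 further: plate controls were DMSO vehicle for no effect and DPI positive control for full effect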
Summary of the method: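 Inhibition of GNAS-stimulated AC9 activity in S. pombe was inferred from derepression of a PKA-repressed fbp1-GFP reporter, measured as cytometric fluorescence after 18 h at 30C with compounds at up to 57 µM.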

[17] = molecular target: Single-stranded DNA cytosine deaminase (Homo sapiens) (UniProt Q9GZX7); assay: Validation qHTS assay for inhibitors of Activation Induced Cytidine Deaminase (AID): AID signal (AID 1347429); further: on the % scale 0 is the no-effect control and ±100 the full control effect
Single-stranded DNA cytosine deaminase (Homo sapiens), sequence (Q9GZX7 whole entry, looked up): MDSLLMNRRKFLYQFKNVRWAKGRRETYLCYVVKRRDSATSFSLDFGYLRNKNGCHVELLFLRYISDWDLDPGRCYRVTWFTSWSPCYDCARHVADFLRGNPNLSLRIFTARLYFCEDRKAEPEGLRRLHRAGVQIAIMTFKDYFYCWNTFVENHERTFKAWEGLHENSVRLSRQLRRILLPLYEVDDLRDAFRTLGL
Summary of the method: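 Fluorescence at 540 nm excitation and 590 nm emission reports ssDNA cytosine deamination by AID, with UDG in the same well. Compound-treated reactions ran 4 hr at room temperature with DJC20/DJC23 substrate, followed by 30 min NaOH treatment.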

[18] = Primary qHTS for inhibitors of La Crosse Virus (LACV) - induced cell death in SH-SY5Y cells (AID 1508616);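 further: top concentration of the series differs between compounds; 0% = infected DMSO wells and 100% = uninfected DMSO wells; higher means more rescue of cells from virus-induced death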
Summary of the method: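 Protection against LACV-induced cell death is scored in SH-SY5Y cells exposed to compounds and virus (0.01 MOI) for 6 days. Data normalized to virus-infected DMSO wells and virus-free DMSO wells.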

[19] = Cell Viability qHTS for small molecule stabilizers of the endoplasmic reticulum resident proteome (AID 1508629); conditions: cell viability counter-screen, 100 nM thapsigargin for final 4 h;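 further: human SH-SY5Y neuroblastoma cells carrying the GLuc-SERCaMP reporter; compound exposure about 46 h in total before the viability read; on the % scale 0 is the no-effect control and ±100 the full control effect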
[20] = molecular target: Papain (Carica papaya) (UniProt P00784); assay: Primary qHTS assay for inhibitors of the protease papain (AID 1645873);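 further: papain turnover of Z-FR-AMC read as the AMC fluorescence gain over 10 min; series mostly up to about 50 µM; on the % scale 0 is the no-effect control and ±100 the full control effect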
Papain (Carica papaya), sequence (P00784 whole entry, looked up): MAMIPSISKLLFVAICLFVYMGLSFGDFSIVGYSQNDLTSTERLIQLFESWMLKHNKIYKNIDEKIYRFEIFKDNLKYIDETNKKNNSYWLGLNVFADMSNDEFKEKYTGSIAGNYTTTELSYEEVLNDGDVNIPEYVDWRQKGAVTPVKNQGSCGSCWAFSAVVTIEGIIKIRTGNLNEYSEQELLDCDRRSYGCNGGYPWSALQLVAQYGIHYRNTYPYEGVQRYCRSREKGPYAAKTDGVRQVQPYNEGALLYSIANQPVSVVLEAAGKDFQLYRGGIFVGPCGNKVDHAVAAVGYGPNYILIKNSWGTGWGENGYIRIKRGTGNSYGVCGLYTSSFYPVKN

[21] = molecular target: Metallo-beta-lactamase type 2 (Klebsiella pneumoniae) (UniProt C7C422); assay: qHTS to identify inhibitors of the New Delhi Metallo-beta-lactamase (NDM): assay validation screen against the NCATS LOPAC Collection (AID 1794843)
Metallo-beta-lactamase type 2 (Klebsiella pneumoniae), sequence (C7C422 whole entry, looked up): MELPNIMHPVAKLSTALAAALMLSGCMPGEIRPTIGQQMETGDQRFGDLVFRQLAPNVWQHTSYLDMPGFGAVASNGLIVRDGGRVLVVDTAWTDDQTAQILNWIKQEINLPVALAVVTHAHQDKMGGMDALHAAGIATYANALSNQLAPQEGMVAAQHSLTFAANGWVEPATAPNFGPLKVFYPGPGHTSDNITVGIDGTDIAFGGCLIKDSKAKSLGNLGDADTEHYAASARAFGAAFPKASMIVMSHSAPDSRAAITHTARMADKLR
Summary of the method: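 Enzyme 2 nM final, 50 mM HEPES pH 7.0, 1 uM ZnSO4, 0.01% Tween20; cpds in DMSO, preincub w/ enzyme; + nitrocefin (50 uM stock); A485 at plateau; no-enzyme column as blank.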

[22] = molecular target: Glutathione peroxidase 1 (Homo sapiens) (UniProt P07203); assay: Primary qHTS Assay for Inhibitors of Recombinant Selenoprotein Glutathione Peroxidase 1 (GPX1) (AID 1845191); further: nearly all actives have a fitted effect of over 65% in size
Glutathione peroxidase 1 (Homo sapiens), sequence (P07203 whole entry, looked up): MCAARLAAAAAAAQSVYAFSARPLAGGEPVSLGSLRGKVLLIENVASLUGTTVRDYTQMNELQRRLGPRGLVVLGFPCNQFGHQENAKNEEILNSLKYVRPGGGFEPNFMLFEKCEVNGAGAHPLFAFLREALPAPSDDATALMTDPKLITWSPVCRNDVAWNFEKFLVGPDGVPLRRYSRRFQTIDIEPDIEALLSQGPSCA
Summary of the method: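 10 nM GPX1 + cpd, 30 min RT; start w/ 1 mM GSH, 0.5 mM cumene hydroperoxide, 0.5 mM NADPH, 100 nM GR, 0.01% BSA; buffer 50 mM Tris-HCl pH 7.5, 2 mM EDTA, 150 mM NaCl; Fl 340/450, 0 & 15 min.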

[23] = molecular target: Phospholipid hydroperoxide glutathione peroxidase GPX4 (Homo sapiens) (UniProt P36969); assay: Primary qHTS Assay for Inhibitors of Recombinant Selenoprotein Glutathione Peroxidase 4 (GPX4) (AID 1845192); conditions: outcome: dose series up to 50 µM unless noted; further: nearly all actives have a fitted effect of over 65% in size
Phospholipid hydroperoxide glutathione peroxidase GPX4 (Homo sapiens), sequence (P36969 whole entry, looked up): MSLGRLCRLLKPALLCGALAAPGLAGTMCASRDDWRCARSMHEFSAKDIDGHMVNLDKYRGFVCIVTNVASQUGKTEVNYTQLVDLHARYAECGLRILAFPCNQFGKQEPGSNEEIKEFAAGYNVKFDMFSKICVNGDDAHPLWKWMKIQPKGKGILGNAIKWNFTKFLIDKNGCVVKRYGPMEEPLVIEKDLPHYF
Summary of the method: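 NADPH consumption, followed by fluorescence at 340/450 nm between 0 and 15 min, reports GPX4 activity via coupled glutathione reductase (100 nM). Enzyme 200 nM was pre-exposed to compound 30 min; 0.5 mM cumene hydroperoxide and 1 mM GSH served as substrates.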

O=C1c2ccccc2C(=O)c2c(NCCc3ccc(O)cc3)ccc(NCCc3ccc(O)cc3)c21
inactive: outcome [1] | outcome [2] | outcome [3] | Potency [4] | outcome [5] | outcome [6] | outcome [7] | outcome [11] | outcome [12] | outcome [14] | outcome [15] | outcome [16] | Potency [17] | outcome [18] | max response [19] -20.2% | Potency [20] | Potency [21] | Potency [22] | Potency [23]
active: Potency [8] 11.7 µM | Potency [9] 12 µM | Potency [10] 13.1 µM | Potency [13] 1.85 µM

Source: PubChem BioAssay (NCATS)
